# Data: the supplement of paper PMC6555819
# Tests used:
# Assay in all cases: PBM binding z-score (relative to random genomic background probes); higher = stronger binding; sequences stand for … in GC…GCGATTGACAGCGTAGAATGAAGG
# [1] = tested on: PPARg:RXRa DBDmut IVT, anti-RXR (DBD mutation: RXRa K156A/R161A, NR concentration 270 nM, RXRa partner concentration 90 nM)
# In short: (§1)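 Custom Agilent 4×180K protein-binding microarrays carried double-stranded probes. Their 34-nt variable regions held direct-repeat seeds, single-nucleotide variants, half-site ablations and random human genomic background sequences. Arrays were incubated 1 h with ligand-free nuclear receptor dimers in PBS pH 7.4, 2% milk, 0.02% Triton X-100, 1 mM DTT, 0.2 mg/mL BSA and 0.4 mg/ml salmon testes DNA. Antibodies against each partner (one per run) detected binding, and scanned fluorescence was regression-normalized. Binding z-scores use random background probes as reference.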
# [2] = tested on: PPARg:RXRa IVT, anti-PPARg (NR concentration 270 nM, RXRa partner concentration 90 nM)
# In short: as §1
# [3] = tested on: PPARg DBDmut:RXRa IVT, anti-PPARg (DBD mutation: PPARg1 K132A/R137A, NR concentration 270 nM, RXRa partner concentration 90 nM)
# In short: as §1
# [4] = tested on: PPARg DBDmut IVT, anti-PPARg (DBD mutation: PPARg1 K132A/R137A, NR concentration 270 nM)
# In short: as §1
# [5] = tested on: PPARg homodimer (NR concentration 180 nM)
# In short: as §1
# [6] = tested on: PXR:RXRa (NR concentration 270 nM, RXRa partner concentration 90 nM)
# In short: as §1
# [7] = tested on: PXR homodimer (NR concentration 270 nM)
# In short: as §1
# [8] = tested on: RARa:RXR (NR concentration 270 nM, RXRa partner concentration 90 nM)
# In short: as §1
# [9] = tested on: RARa homodimer (NR concentration 270 nM)
# In short: as §1
# [10] = tested on: RARb:RXRa (NR concentration 270 nM, RXRa partner concentration 90 nM)
# In short: as §1
Sequence,PBM binding z-score [1],PBM binding z-score [2],PBM binding z-score [3],PBM binding z-score [4],PBM binding z-score [5],PBM binding z-score [6],PBM binding z-score [7],PBM binding z-score [8],PBM binding z-score [9],PBM binding z-score [10]
ACTAGCAGGCCAAGTTTGGGTCACTTAAACAAAG,0.815,1.34,-0.398,-0.134,0.336,0.603,-0.404,1.6,-0.389,1.91
TCCAGTAGGTTAGGGGCATTCAGAATGGCGTCGA,3.35,2.67,-0.472,0.307,1.01,0.69,0.251,0.878,-0.317,1.22
CAAACTAAGTCAAGGTCAAAGTCGGTTTGTGCCA,2.53,3.35,0.787,0.588,2.93,4.73,2.29,4.9,1.46,4.13
CCTGCTAGGTCGTGGTCAGCTAATCTACAGTATG,1.33,0.742,-0.546,-0.828,0.0786,0.00895,-0.22,0.444,-0.694,1.71
TCTTGTGGATCAGCAGGTTAAGAAAGCTGGCCAA,1.59,0.745,-0.449,0.165,0.237,0.354,-0.204,0.573,0.249,0.338
ATTGAAAGGTCGACGAGGTGAGTATACACCGTTT,0.761,2.3,1.58,1.35,1.78,3.19,0.959,3.86,0.685,4.05
CCGACTGGGGCAGAGAGGTTACCATACCATCCGG,2.02,1.91,-0.515,-1.59,0.15,0.359,-0.131,0.845,0.129,1.24
TCTCGGAGGACACGAAGGTCAGAGGTTTCCAGAG,1.38,1.27,-0.769,-0.978,1.73,2.39,1.24,2.75,0.0674,3.42
TCTATTAGTTGAAGTGCAACCGACGAGTCCGTTT,2.28,0.306,0.956,1,0.829,0.982,1.24,0.832,0.781,0.825
CCTACTGGGCCAAGGCCATTGATCAGTCAAAGCA,2.95,2.89,-0.753,-1.61,0.0949,-0.456,-0.233,-0.557,-0.85,0.554
GCTTGTAGATTAAGGTTAAGAAAGACTAAGCTAA,-0.0536,0.119,0.205,-0.0743,0.0936,0.375,-0.332,1.01,0.194,0.875
ACTAGTTGGTCAGCTGAGGTCAAACACAATTCGG,1.45,2.49,0.694,0.579,3.02,6.03,3.32,5.18,2.07,3.62
ATCTCTAGGTAACAAGTTCAGTGATAGAGAGGAC,3.07,2.7,1.93,1.91,1.18,1.7,1.97,0.777,1.13,1.69
CGAAGGAGGGCATGAGTTGATAGCAAATGCCGAT,2.57,2.1,0.0677,-0.445,0.352,0.02,-0.165,0.152,-0.898,1.53
GTACCAAGGTGAATAGGTCGTGGATGAGTAGGCG,2.1,2.87,0.27,-0.568,1.84,0.978,-0.029,2.11,0.457,2.09
TAGCATAGGTCATGGGCCAGTATACCACGCGAAC,0.625,2.53,0.682,0.0731,2.07,3.23,-0.144,4.27,0.528,4.41
ATATGTAGGTTATCGGGTCTTTCAGTTTGCGCAT,7.73,6.72,2.3,2.32,2.02,1.2,1.43,1.07,1.78,1.3
AGTCAAAGTTCACTAGGGAACGTAAGATTCAGCT,0.937,3.63,0.753,0.755,2.24,3.94,2.56,2.71,0.63,4.57
ACTAGTTGGTCCGCTGAGGTCACACACAATTCGG,0.592,1.67,0.377,-0.126,2.76,4.69,2.24,4.51,0.677,2.97
TATACAGGGTCAAAGGCTAGAGTACGAATGTCGA,2.33,4.88,1.73,2.03,3.15,4.01,1.01,5.02,1.11,4.53
ATATGTAGGTTATCGGGTCATTAAGTTTGCGCAT,7.51,7.55,2.77,2.29,2.72,4.08,9.55,3.8,1.51,2.62
TAGCCAAGGTCATGGGCCAGTATACCACGCGAAC,1.56,3.66,0.971,1.48,2.86,4.24,0.572,4.73,0.369,5.36
CCTTAAGGGTCAAGGTTATAGCACGGGTGGTACG,2.34,3.94,0.0433,0.353,2.23,4.37,0.453,5.62,1.31,5.4
GCATATAGGTAATATAAGGTGAAAGTCCGATTGT,3.84,3.32,1.58,0.946,0.929,0.702,0.375,1.78,0.541,0.618
